# Where a name gives a salt, the structure may show the parent alone.
# Tests used:
# Conditions in all cases: treatment time: 24 h
# A549-ACTB-RAB5A [1] = assay: phenotypically active (imaging signature differs from DMSO and reproducible) at any of 0.3-9 uM (binary (1 = active, 0 = inactive)); higher = active
# Summary of the method: (§1)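 After 24 h at 0.3, 1, 3 or 9 µM, with four wells per treatment, fifteen gene-edited A549, HepG2 and WPMY1 reporter lines carrying BFP, GFP and RFP/FusionRed were imaged live. Each well's live-cell features were expressed relative to solvent control wells. Deviation required ≥3 of 4 wells past the 95th percentile of control Euclidean distances, and reproducibility a median replicate Pearson correlation over the 95th percentile of non-replicates. Phenotypic activity rested on both.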
# A549-CANX-COX4 [2] = assay: as above
# Summary of the method: as §1
# A549-GM130-SQSTM1 [3] = assay: as above
# Summary of the method: as §1
# A549-TP53BP1-CLTA [4] = assay: as above
# Summary of the method: as §1
# A549-TUBA1B-RELA [5] = assay: as above
# Summary of the method: as §1
# HepG2-ACTB-RAB5A = assay: as above
# Summary of the method: as §1
# HepG2-CANX-COX4 = assay: as above
# Summary of the method: as §1
# HepG2-GM130-SQSTM1 = assay: as above
# Summary of the method: as §1
# HepG2-TP53BP1-CLTA = assay: as above
# Summary of the method: as §1
# HepG2-TUBA1B-RELA = assay: as above
# Summary of the method: as §1
# WPMY1-ACTB-RAB5A = assay: as above
# Summary of the method: as §1
# WPMY1-CANX-COX4 = assay: as above
# Summary of the method: as §1
# WPMY1-GM130-SQSTM1 = assay: as above
# Summary of the method: as §1
# WPMY1-TP53BP1-CLTA = assay: as above
# Summary of the method: as §1
# WPMY1-TUBA1B-RELA = assay: as above
# Summary of the method: as §1
# A549-ACTB-RAB5A [6] = assay: lowest phenotypically active concentration; higher = less potent
# Summary of the method: as §1
# A549-CANX-COX4 [7] = assay: as above
# Summary of the method: as §1
# A549-GM130-SQSTM1 [8] = assay: as above
# Summary of the method: as §1
# A549-TP53BP1-CLTA [9] = assay: as above
# Summary of the method: as §1
# A549-TUBA1B-RELA [10] = assay: as above
# Summary of the method: as §1
Compound,phenotypically active (A549-ACTB-RAB5A [1]),phenotypically active (A549-CANX-COX4 [2]),phenotypically active (A549-GM130-SQSTM1 [3]),phenotypically active (A549-TP53BP1-CLTA [4]),phenotypically active (A549-TUBA1B-RELA [5]),phenotypically active (HepG2-ACTB-RAB5A),phenotypically active (HepG2-CANX-COX4),phenotypically active (HepG2-GM130-SQSTM1),phenotypically active (HepG2-TP53BP1-CLTA),phenotypically active (HepG2-TUBA1B-RELA),phenotypically active (WPMY1-ACTB-RAB5A),phenotypically active (WPMY1-CANX-COX4),phenotypically active (WPMY1-GM130-SQSTM1),phenotypically active (WPMY1-TP53BP1-CLTA),phenotypically active (WPMY1-TUBA1B-RELA),lowest phenotypically active concentration (A549-ACTB-RAB5A [6]) [µM],lowest phenotypically active concentration (A549-CANX-COX4 [7]) [µM],lowest phenotypically active concentration (A549-GM130-SQSTM1 [8]) [µM],lowest phenotypically active concentration (A549-TP53BP1-CLTA [9]) [µM],lowest phenotypically active concentration (A549-TUBA1B-RELA [10]) [µM]
"CNC(=O)Oc1ccc2c(c1)[C@]1(C)CCN(C)[C@@H]1N2C [Eserine sulfate, physostigmine sulfate]",0 (inactive),0 (inactive),0 (inactive),0 (inactive),0 (inactive),0 (inactive),0 (inactive),0 (inactive),0 (inactive),0 (inactive),0 (inactive),0 (inactive),0 (inactive),0 (inactive),0 (inactive),,,,,
COc1ccc(OC)c(C(O)C(C)N)c1 (stereo unspecified) [methoxamine],0 (inactive),0 (inactive),0 (inactive),0 (inactive),0 (inactive),0 (inactive),0 (inactive),0 (inactive),0 (inactive),0 (inactive),0 (inactive),0 (inactive),0 (inactive),0 (inactive),0 (inactive),,,,,
Cc1ccc(C[N+](C)(C)C)o1 [5-Methylfurmethiodide],0 (inactive),0 (inactive),0 (inactive),0 (inactive),0 (inactive),0 (inactive),0 (inactive),0 (inactive),0 (inactive),0 (inactive),0 (inactive),0 (inactive),0 (inactive),0 (inactive),0 (inactive),,,,,
C/C=C(/C)C(=O)O[C@H]1C(C)=C2[C@H]([C@@H]1OC(=O)CCCCCCC)[C@@](C)(OC(C)=O)C[C@H](OC(=O)CCC)[C@@]1(O)[C@H]2OC(=O)[C@@]1(C)O [Thapsigargin],1 (active),1 (active),1 (active),1 (active),1 (active),1 (active),1 (active),1 (active),1 (active),1 (active),1 (active),1 (active),1 (active),1 (active),1 (active),≤ 0.3,≤ 0.3,≤ 0.3,≤ 0.3,≤ 0.3
CC[C@H]1C2C[C@H]3[C@@H]4N(C)c5ccccc5[C@]45C[C@H](C2[C@H]5O)N3[C@@H]1O (stereo partly specified) [Ajmaline],0 (inactive),0 (inactive),0 (inactive),0 (inactive),0 (inactive),0 (inactive),0 (inactive),0 (inactive),0 (inactive),0 (inactive),0 (inactive),0 (inactive),0 (inactive),0 (inactive),0 (inactive),,,,,
CCC1(CC)C(=O)NC(=O)N(C)C1=O [metharbital],0 (inactive),0 (inactive),0 (inactive),0 (inactive),0 (inactive),0 (inactive),0 (inactive),0 (inactive),0 (inactive),0 (inactive),0 (inactive),0 (inactive),0 (inactive),0 (inactive),0 (inactive),,,,,
CC(C)(C)c1cc(C=C(C#N)C#N)cc(C(C)(C)C)c1O [Malonoben],1 (active),1 (active),1 (active),1 (active),1 (active),1 (active),1 (active),1 (active),1 (active),1 (active),1 (active),1 (active),1 (active),1 (active),1 (active),1,1,≤ 0.3,3,1
CCN1C[C@]2(COC)CC[C@H](OC)[C@]34[C@@H]5C[C@H]6[C@H](OC)[C@@H]5[C@@]5(C[C@@H]6OC)OCO[C@@]5([C@H]13)[C@@H](O)[C@H]24 [Delcorine],0 (inactive),0 (inactive),0 (inactive),0 (inactive),0 (inactive),0 (inactive),0 (inactive),0 (inactive),0 (inactive),0 (inactive),0 (inactive),0 (inactive),0 (inactive),0 (inactive),0 (inactive),,,,,
CNCC(O)c1ccc(O)c(OC)c1 (stereo not drawn) [Metanephrine hydrochloride DL],0 (inactive),0 (inactive),0 (inactive),0 (inactive),0 (inactive),0 (inactive),0 (inactive),0 (inactive),0 (inactive),0 (inactive),0 (inactive),0 (inactive),0 (inactive),0 (inactive),0 (inactive),,,,,
C[C@@H](N)[C@@H](O)c1ccccc1 [phenylpropanolamine],0 (inactive),0 (inactive),0 (inactive),0 (inactive),0 (inactive),0 (inactive),0 (inactive),0 (inactive),0 (inactive),0 (inactive),0 (inactive),0 (inactive),0 (inactive),0 (inactive),0 (inactive),,,,,
CCN1C[C@]2(COC)CC[C@H](O)[C@@]34[C@@H]5C[C@H]6[C@H](OC(C)=O)[C@@H]5[C@](O)(C[C@@H]6OC)[C@H](C[C@H]23)[C@H]14 [Condelphine],0 (inactive),0 (inactive),0 (inactive),0 (inactive),0 (inactive),0 (inactive),0 (inactive),0 (inactive),0 (inactive),0 (inactive),0 (inactive),0 (inactive),0 (inactive),0 (inactive),0 (inactive),,,,,
CC(C)C[C@H](CN)CC(=O)O [pregabalin],0 (inactive),0 (inactive),0 (inactive),0 (inactive),0 (inactive),0 (inactive),0 (inactive),0 (inactive),0 (inactive),0 (inactive),0 (inactive),0 (inactive),0 (inactive),0 (inactive),0 (inactive),,,,,
Cc1sc2c(c1C)C(c1ccc(Cl)cc1)=N[C@@H](CC(=O)OC(C)(C)C)c1nnc(C)n1-2,1 (active),1 (active),1 (active),1 (active),1 (active),1 (active),1 (active),1 (active),1 (active),1 (active),1 (active),1 (active),1 (active),1 (active),1 (active),≤ 0.3,≤ 0.3,≤ 0.3,≤ 0.3,≤ 0.3
Cc1ccc(-c2nc3ccc(C)cn3c2CC(=O)N(C)C)cc1 [zolpidem],0 (inactive),0 (inactive),0 (inactive),0 (inactive),0 (inactive),0 (inactive),0 (inactive),0 (inactive),0 (inactive),0 (inactive),0 (inactive),0 (inactive),0 (inactive),0 (inactive),0 (inactive),,,,,
CNC(=O)Oc1ccc2c(c1)[C@]1(C)CCN(C)O[C@@H]1N2C [Geneserine],0 (inactive),0 (inactive),0 (inactive),0 (inactive),0 (inactive),0 (inactive),0 (inactive),0 (inactive),0 (inactive),0 (inactive),0 (inactive),0 (inactive),0 (inactive),0 (inactive),0 (inactive),,,,,
O=C1C[C@@H]2OCC=C3CN4CC[C@]56c7ccccc7N1[C@H]5[C@H]2[C@H]3C[C@H]46 [Strychnine],1 (active),0 (inactive),0 (inactive),0 (inactive),0 (inactive),0 (inactive),0 (inactive),0 (inactive),0 (inactive),0 (inactive),0 (inactive),0 (inactive),0 (inactive),0 (inactive),0 (inactive),9,,,,
CC(C)NCC(O)c1ccc(N)c(C#N)c1 (stereo unspecified) [Cimaterol],0 (inactive),0 (inactive),0 (inactive),0 (inactive),0 (inactive),0 (inactive),0 (inactive),0 (inactive),0 (inactive),0 (inactive),0 (inactive),0 (inactive),0 (inactive),0 (inactive),0 (inactive),,,,,
CCCCCC[C@H]1C(=O)O[C@H](C)[C@H](NC(=O)c2cccc(NC=O)c2O)C(=O)O[C@@H](C)[C@@H]1OC(=O)CC(C)C [antimycin a],1 (active),1 (active),1 (active),1 (active),1 (active),1 (active),1 (active),1 (active),1 (active),1 (active),1 (active),1 (active),1 (active),1 (active),1 (active),≤ 0.3,≤ 0.3,≤ 0.3,≤ 0.3,≤ 0.3
C=C1[C@@H](C)[C@H]2[C@H](Cc3ccccc3)NC(=O)[C@]23OC(=O)C=C[C@H](O)CCC[C@@H](C)CC=C[C@H]3[C@@H]1O [Cytochalasin B],1 (active),1 (active),1 (active),1 (active),1 (active),1 (active),1 (active),1 (active),1 (active),1 (active),1 (active),1 (active),1 (active),1 (active),1 (active),≤ 0.3,1,1,3,1
C/C=C1\C[C@@H](C)[C@](O)(CO)C(=O)OCC2=CCN3CC[C@@H](OC1=O)[C@@H]23 [Retrorsine],0 (inactive),0 (inactive),0 (inactive),0 (inactive),0 (inactive),0 (inactive),0 (inactive),0 (inactive),0 (inactive),0 (inactive),0 (inactive),0 (inactive),0 (inactive),0 (inactive),0 (inactive),,,,,
C[C@]12Cc3cn[nH]c3C[C@@H]1CC[C@@H]1[C@@H]2CC[C@@]2(C)[C@H]1CC[C@]2(C)O [stanozolol],0 (inactive),0 (inactive),0 (inactive),0 (inactive),0 (inactive),0 (inactive),0 (inactive),0 (inactive),0 (inactive),0 (inactive),0 (inactive),0 (inactive),0 (inactive),0 (inactive),0 (inactive),,,,,
